Values joined by “and” are separate entries in the source; they are usually repeats but may differ in a detail not shown here. Equal values may be shown once. In all, about 400,000 compounds went through this assay and about 2,100 (0.53%) were called active. Not shown: some 14% with an inconclusive outcome. The sample holds actives, similar compounds and a random draw of the others, so the mix is not that of the screen. No rule for the calls is given here.

The target of this test is Ataxin-2 (Homo sapiens) (UniProt Q99700). Briefly: qHTS for Inhibitors of ATXN expression. Format: functional.
Sequence of Ataxin-2 (Homo sapiens) (Q99700 whole entry): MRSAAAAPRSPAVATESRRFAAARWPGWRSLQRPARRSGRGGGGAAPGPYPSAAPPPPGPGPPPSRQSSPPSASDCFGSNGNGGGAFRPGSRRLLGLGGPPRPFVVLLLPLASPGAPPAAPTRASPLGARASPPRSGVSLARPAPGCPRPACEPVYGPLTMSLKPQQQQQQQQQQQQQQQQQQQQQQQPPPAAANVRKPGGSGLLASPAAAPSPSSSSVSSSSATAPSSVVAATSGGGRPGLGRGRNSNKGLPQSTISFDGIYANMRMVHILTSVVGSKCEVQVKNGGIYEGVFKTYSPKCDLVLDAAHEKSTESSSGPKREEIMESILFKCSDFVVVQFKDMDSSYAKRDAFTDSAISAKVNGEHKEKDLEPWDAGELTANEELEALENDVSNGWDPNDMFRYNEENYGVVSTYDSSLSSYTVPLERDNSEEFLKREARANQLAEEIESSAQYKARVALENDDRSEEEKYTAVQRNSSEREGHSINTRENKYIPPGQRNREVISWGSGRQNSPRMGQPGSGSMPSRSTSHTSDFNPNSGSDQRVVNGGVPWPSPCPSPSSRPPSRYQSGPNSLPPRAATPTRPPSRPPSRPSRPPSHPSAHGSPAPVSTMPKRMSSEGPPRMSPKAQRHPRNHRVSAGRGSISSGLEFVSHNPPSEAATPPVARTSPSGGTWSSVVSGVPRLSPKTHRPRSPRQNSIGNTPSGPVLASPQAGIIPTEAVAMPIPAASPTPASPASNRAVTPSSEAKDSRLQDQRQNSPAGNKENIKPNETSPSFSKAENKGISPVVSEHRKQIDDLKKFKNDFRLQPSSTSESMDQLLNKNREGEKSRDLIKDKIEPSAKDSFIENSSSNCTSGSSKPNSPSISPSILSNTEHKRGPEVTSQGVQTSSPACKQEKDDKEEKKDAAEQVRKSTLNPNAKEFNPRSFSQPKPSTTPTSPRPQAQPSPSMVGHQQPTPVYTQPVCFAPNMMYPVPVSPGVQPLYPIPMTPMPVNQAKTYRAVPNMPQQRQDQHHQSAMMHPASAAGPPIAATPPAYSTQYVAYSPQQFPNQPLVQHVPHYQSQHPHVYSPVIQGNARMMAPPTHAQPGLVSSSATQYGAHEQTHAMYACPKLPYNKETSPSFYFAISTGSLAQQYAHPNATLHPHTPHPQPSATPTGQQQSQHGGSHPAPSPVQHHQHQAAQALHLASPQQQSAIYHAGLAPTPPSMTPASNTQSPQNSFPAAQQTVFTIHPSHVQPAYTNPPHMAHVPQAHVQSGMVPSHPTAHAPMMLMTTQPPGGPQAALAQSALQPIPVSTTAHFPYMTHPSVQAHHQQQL
Take `CC(=O)c1ccc(N2CCN(C(=O)c3ccc(Cn4c(=S)[nH]c5ccc(N6CCOCC6)cc5c4=O)cc3)CC2)cc1`: the Potency result was “inactive”.

Regarding `COC(=O)Cc1c(C)c2ccc(O)c(CNCc3ccc(OC)c(OC)c3)c2oc1=O`, the Potency entry was “inactive”.

As to `COc1ccccc1-n1nnnc1S(=O)(=O)Cc1ccc(Cl)cc1`, the Potency is 25.1 µM (active).

As to `CC[n+]1c(C=C2C=CN(C)C=C2)ccc2cc(C)ccc21`, the Potency is 10 µM (active).

Regarding `CC(=O)Nc1nn(C)c2nc3ccc(C)cc3cc12`, the Potency result was “inactive”.

As to `Cc1cc(/C=N/NC(=O)Cn2c3ccccc3c(=O)c3ccccc32)c(C)n1-c1ccccc1`, the Potency result was “inactive”.

Take `CCc1cc2c(C)cc(=O)oc2cc1OC(=O)C1CCCN1C(=O)OC(C)(C)C` (stereo not drawn): the Potency result was “inactive”.

For the compound `CCC(=O)OCCNc1cc(Sc2nccn2C)c2nonc2c1[N+](=O)[O-]`, the Potency is 35.5 µM (active).

Regarding `CC1CSc2n1c(-c1ccccc1)c[n+]2-c1cccc(C(F)(F)F)c1` (stereo not drawn), the Potency result is “inactive”.

With `Cc1ccc(-c2cc(-c3ccco3)c(C#N)c(O)n2)cc1`, the Potency entry was “inactive”.

Regarding `COc1ccc(NC(=O)c2cc(-c3ccco3)on2)c(OC)c1`, the Potency entry was “inactive”.

On to `COc1ccc(C(=O)N[C@H](C(=O)Nc2nc3ccccc3[nH]2)C(C)C)cc1`, for which the Potency result is “inactive”.

Take `Oc1c(Br)cc(/C=N/Nc2ccc(Cl)nn2)cc1Br`: the Potency entry was “inactive”.

As for `OC(COc1ccc(Cl)cc1)CSc1ccccn1` (stereo not drawn), the Potency entry is “inactive”.

In the case of `CCSc1nnc(NC(=O)c2ccccn2)s1`, the Potency is 25.1 µM (active).

Regarding `c1ccc(CNc2nc(NCc3ccccc3)c3ccccc3n2)cc1`, the Potency was 39.8 µM (active).

In the case of `Cc1cccc(N2CCN(C(=O)Cn3ncc4c3-c3cc(C)ccc3OC4)CC2C)c1` (stereo not drawn), the Potency was 39.8 µM (active).

`Cc1ccc(NC(=O)Cn2sc3ccccc3c2=O)cc1`: the Potency was 25.1 µM (active).

As to `Cc1cccc(C)c1N(CC(=O)NCc1ccc(F)cc1)C(=O)c1csnn1`, the Potency result was “inactive”.

For the compound `CC(C)(C)c1cc(C(=O)NNc2cccc(Cl)c2)n(Cc2ccccc2)n1`, the Potency result was “inactive”.

As to `CCCCn1/c(=N\C(=O)c2ccco2)c(C(=O)OCC)cc2c(=O)n3cccc(C)c3nc21`, the Potency entry was “inactive”.

As for `CNc1nc(-c2ccccc2)cc(-c2ccccc2)n1`, the Potency entry was “inactive”.

In the case of `CC(=O)c1ccc2cccc3c2c1NC(C)=N3`, the Potency entry was “inactive”.

In the case of `CCN(CC)CCn1c(-c2ccccc2)cs/c1=N\c1ccccc1`, the Potency is 15.8 µM (active).

Regarding `CCCc1nnc(SCC(=O)Nc2cccc(Cl)c2Cl)o1`, the Potency entry was “inactive”.

`Cc1cccc(CC(=O)N2CCC(N3CCC(C(=O)N4CCOCC4)CC3)CC2)c1`: the Potency entry was “inactive”.

On to `COc1cc2c(cc1NC(=O)COC(=O)/C=C/c1ccccc1)oc1ccccc12`, for which the Potency was 17.8 µM (active).

As to `CCOc1ccc(NS(=O)(=O)c2ccc(C(=O)NCC3CCCO3)cc2)cc1` (stereo not drawn), the Potency entry is “inactive”.

Regarding `C=CCNC(=S)N/N=C/c1ccc(-c2ccc(OC)cc2)o1`, the Potency result was “inactive”.

`CC(C)OCCCNC(=O)NC(=O)c1ccc(Cl)cc1`: the Potency result is “inactive”.

Turning to `CC[C@H](C)/C=C/C1=CC2=C(Cl)C(=O)[C@@]3(C)OC(=O)C(C(=O)[C@H](C)[C@@H](C)O)=C3C2=CO1`, the Potency was 11.9 µM (active).

As for `COc1ccc(CNCCC(c2ccc(OC(C)C)cc2)C(C)C)cc1OC` (stereo not drawn), the Potency is 25.1 µM (active).

With `CC12CCC(=O)N1C(C(=O)N1CCN(S(=O)(=O)c3ccc(Br)cc3Cl)CC1)CS2` (stereo not drawn), the Potency entry is “inactive”.

With `C=C(C(=O)c1ccccc1)C(c1ccccc1)C(C)C(=O)c1ccccc1` (stereo not drawn), the Potency is 31.6 µM (active).

`COc1cc(OC)c2c(C)cc(=O)oc2c1C(CCN1CCOCC1)c1ccc2c(c1)OCO2` (stereo not drawn): the Potency was 20 µM (active).

For `Cn1c(=S)n(C)c2ccccc21`, the Potency entry was “inactive”.

Consider `CCOc1cc(NC(=O)c2ccccn2)c(OCC)cc1NC(=O)c1ccc(OC)cc1`, for which the Potency result is “inactive”.

As for `COc1cccc(NC(=O)CSc2c3c(nc4ccccc24)CCCC3)c1`, the Potency was 35.5 µM (active).

On to `O=C1C=C(c2c(O)ccc3ccccc23)c2ccccc2C1=O`, for which the Potency was 35.5 µM (active).

In the case of `CCN(CC)CCOc1ccc(/C(=C(/Cl)c2ccccc2)c2ccccc2)cc1`, the Potency was 35.5 µM (active) and 17.8 µM (active).

For `Cc1cccn2c(=O)c3cc(C(=O)NCC4CCCO4)c(=N)n(Cc4ccc(F)cc4)c3nc12` (stereo not drawn), the Potency entry is “inactive”.

Take `O=C(COC(=O)C1CC(=O)N(Cc2ccccc2)C1)Nc1cccc([N+](=O)[O-])c1` (stereo not drawn): the Potency result was “inactive”.

For the compound `O=C1OCCN1C(=O)[C@H]1[C@H](c2ccc(Cl)cc2)C(c2cccc(Cl)c2)=NN1c1ccccc1`, the Potency entry is “inactive”.

On to `O=C(CSc1ccc(F)cc1)Nc1ccccc1Br`, for which the Potency result is “inactive”.

`Cc1ccc(Cn2c(=N)c(C(=O)NCC3CCCO3)cc3c(=O)n4cccc(C)c4nc32)cc1` (stereo not drawn): the Potency result was “inactive”.

With `COc1cccc(NC(=O)N(Cc2cn(C)c3ccccc23)C2CCCCCC2)c1`, the Potency is 39.8 µM (active).

For the compound `C/C(=N\NC(=O)c1ccc(-n2cnnn2)cc1)c1ccc(Cl)cc1`, the Potency result is “inactive”.

For `O=C(Nc1ccc2nc(-c3ccco3)c(-c3ccco3)nc2c1)NC1CC1`, the Potency entry is “inactive”.

As to `Cc1ccccc1Nc1nc(N)nc(CN(C)Cc2ccccc2Cl)n1`, the Potency result is “inactive”.

For the compound `Oc1ncnc(O)c1C(c1ccc(F)cc1)c1c(O)ncnc1O`, the Potency result is “inactive”.

With `O=[N+]([O-])c1ccc(C2=NN(c3ccccc3)C(c3ccco3)C2)cc1` (stereo not drawn), the Potency result is “inactive”.

Consider `Cc1ccc(S(=O)(=O)c2cc3ccccc3nc2N)cc1`, for which the Potency result is “inactive”.

As to `COCCCn1c(N)c(-c2nc3ccccc3n2C)c2nc3ccccc3nc21`, the Potency result is “inactive”.

Regarding `O=C(NCCNC1CCC(c2ccccc2)CC1)c1cccs1` (stereo not drawn), the Potency entry is “inactive”.

As for `COc1cccc(-c2cnc3c(NC=O)cc(-c4ccc(N(C)C)cc4)cn23)c1`, the Potency result was “inactive”.

As to `Cc1cc(-n2c(=O)c(C#N)cc3c(=O)n4cccc(C)c4nc32)no1`, the Potency entry is “inactive”.

On to `CC(=O)NC1C(=O)N(CCN2CCOCC2)c2ccc(C)cc21` (stereo not drawn), for which the Potency result is “inactive”.

Turning to `CC1=NN2C(=N)/C(=C\c3cc(C)n(-c4ccc(C)cc4)c3C)C(=O)N=C2S1`, the Potency entry was “inactive”.

`N=c1c2c(ncn1Cc1ccco1)Oc1ccc3ccccc3c1C2c1ccccc1` (stereo not drawn): the Potency is 12.6 µM (active).

Regarding `Cc1c(O[C@@H]2O[C@H](CO)[C@@H](O)[C@H](O)[C@H]2O)ccc2c1oc(=O)c1ccccc12`, the Potency result was “inactive”.

In the case of `Cc1ccc(C)n1NC(=O)c1ccc([N+](=O)[O-])cc1`, the Potency result is “inactive”.

Consider `COc1cccc(N2C(=O)C3CCCN3C2=S)c1` (stereo not drawn), for which the Potency result was “inactive”.

`Cn1nnnc1SCCCNCc1cc(Br)ccc1OCc1ccccc1F`: the Potency is 25.1 µM (active).

For the origin of these results see ChEMBL document CHEMBL1201862, “PubChem BioAssay data set” (2004).
